Hits are enriched below; roughly 17% of the tested compounds scored in any of these assays.
TGFb SMAD3 inh: qHTS for Inhibitors of TGF-b; 410,000 compounds, 1.2% hits; HepG2 CAGA-GFP TGF-b/SMAD3 reporter, GFP fluorescence, 18 h; TGF-beta stimulated, 500 pg/mL final; AID 588855, 2011; Potency, µM (titrated, usually from 46.1 µM), for the others: at the top dose activity, negative = inhibition, actives largely listed as inhibitors; note: % is set by controls: 0 for no effect and ±100 for the full control effect; nearly all actives have a fitted effect of over 65% in size
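HEPG2 CAGA-GFP, 1000 cells/well; 2 h settle, 37 C; cpd via pin tool; TGF-b 500 pg/mL final; 18 h, 37 C; GFP imaging ex488/em500-530; %Activity normalised to -TGF-b and +DMSO controls; CRC fit, curve class.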
DT40 TDP1 CPT: qHTS for Inhibitors of human tyrosyl-DNA phosphodiesterase 1 (TDP1): qHTS in cells in presence of CPT; chicken DT40 Tdp1-/-;hTDP1 cells + 20 nM CPT, ATP luminescence, 48 h; Potency, µM (series often up to 46.2 µM), inactives show at the highest dose activity change, negative = growth inhibition, actives largely listed as inhibitors; 420,000 compounds, 12% hits; AID 686979, 2013; note: % is set by controls: 0 for no effect and ±100 for the full control effect; nearly all actives have a fitted effect of over 55% in size
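Chicken DT40 Tdp1-/- cells stably complemented with human TDP1 were seeded at 400 cells/well in medium containing 20 nM camptothecin, exposed to pin-transferred compounds, and grown at 37 °C for at least 48 hr. Viability was read as ATP luminescence.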
ATXN viability: Viability Counterscreen for Primary qHTS for Inhibitors of ATXN expression | 400,000 compounds, 0.49% hits | S2 cells (HEK-293 line with an ATXN2-luciferase reporter) viability, CellTiter-Fluor protease fluorescence, 24 h | Potency, µM (series often up to 56.7 µM), actives largely listed as cytotoxic; note: nearly all actives have a fitted effect of over 40% in size
ATXN2 expr inh: Primary qHTS for Inhibitors of ATXN expression | AID 1745845, 2022 | HEK-293 ATXN2-luciferase reporter, luminescence, 24 h | 360,000 compounds, 0.72% hits | Potency, µM (top dose mostly 57 µM), for inactives: at the top dose activity change, negative = inhibition, actives largely listed as inhibitors; note: % is set by controls: 0 for no effect and ±100 for the full control effect; nearly all actives have a fitted effect of over 55% in size
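ATXN2-luciferase reporter cells (luciferase flanked by upstream and downstream ATXN2 gene portions) were treated 24 h at 37 °C with compounds at up to 57 uM. SteadyGlo luminescence gave expression; GF-AFC fluorescence gave viability.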
TDP1 cell noCPT: qHTS for Inhibitors of human tyrosyl-DNA phosphodiesterase 1 (TDP1): qHTS in cells in absence of CPT | DT40 Tdp1-/- hTDP1 cells, no CPT, ATP luminescence, 48 h | Potency, µM (highest dose often 46.2 µM), inactives show at the highest dose activity change, negative = growth inhibition, usual class: inhibitors | 420,000 compounds, 15% hits; note: % is set by controls: 0 for no effect and ±100 for the full control effect; nearly all actives have a fitted effect of over 55% in size
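Chicken DT40 Tdp1-/- cells stably complemented with human TDP1 were seeded at 400 cells/well with DMSO in place of 20 nM camptothecin. After compound pinning, cells grew at least 48 hr at 37 °C; viability read by CellTiter-Glo luminescence.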
HepG2 viability: qHTS for Inhibitors of TGF-b: Cytotox Counterscreen | HepG2 CAGA-GFP viability, ATP luminescence, 18 h | Potency, µM (series often up to 46.1 µM), for the others: at the top dose activity change, negative = cytotoxicity, usual class: cytotoxic | 410,000 compounds, 0.76% hits
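HepG2 CAGA-GFP cells (1000/well, DMEM with 1% FBS) received compound, then TGF-beta at 500 pg/mL final, and were incubated 18 hours at 37 degrees C. Viability was read by CellTiter-Glo luminescence. Media-only wells were set as complete cell-killing and DMSO as no toxicity.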
Active calls of the source: *; i = inactive; ? = inconclusive; · = no result given; [ ] = dose if it differs, or a comment. Calls come from the whole dose curve; as a rule, active = well fitted curve in the direction sought with a large enough effect; inconclusive = small, poorly fitted or top-dose-only effect, or another doubt; inactive = no such curve, though single readings can be large; an effect the other way counts as inactive or inconclusive. Potency is the fitted concentration of half-maximal effect.

SMILES	TGFb SMAD3 inh	DT40 TDP1 CPT	ATXN viability	ATXN2 expr inh	TDP1 cell noCPT	HepG2 viability
CC(C)Oc1ccc(C2c3c(oc4ccccc4c3=O)C(=O)N2CCCN2CCOCC2)cc1 (configuration not stated)	-3%	26µM*	?	27%	?	-11%
O=C(NCc1ccccc1CN1CCCC1)c1cc2cc(Cl)ccc2o1	-2%	18µM*	?	-17%	?	-36%
Cc1cccc(N2CCN(C(=O)C3CCN(S(=O)(=O)c4cccs4)CC3)CC2)c1C	?	21µM*	i	-20%	15µM*	3%
CCCCn1c(N)c(N(CCOC)C(=O)COC(=O)Cc2cccc(OC)c2)c(=O)[nH]c1=O	-22%	11%	i	2%	-1%	3%
Cc1ccc(S(C)(=O)=NC(=O)c2cc(C)on2)cc1 (configuration not stated)	9%	26%	i	-16%	-7%	-3%
COc1ccccc1CNC(=O)CSc1cc(=O)n(C)c2ccccc12	-5%	?	i	?	?	6%
CCNC(=O)c1ccc(C)c(-n2c(C)nc3cccnc32)c1	0%	4%	·	·	-1%	2%
Cc1cccc(C)c1NC(=O)CSc1nnc(-c2ccoc2C)n1CCc1ccccc1	-4%	-29%	i	1%	-9%	-3%
O=C(NN1C(=O)c2ccccc2NC1c1ccoc1)c1ccc([N+](=O)[O-])cc1 (configuration not stated)	?	-17%	i	34%	8%	-19%
Cc1cccc(Nc2nc(-c3ccccn3)cs2)n1	?	5.2µM*	?	?	6.5µM*	-35%
O=C(Nc1ccc(-c2cn3ccsc3n2)cc1)c1ccc(F)c(S(=O)(=O)N2CCOCC2)c1	-14%	?	?	?	23µM*	-21%
CC(C)c1ccc(C(N)=S)cc1	-7%	0%	i	·	26µM*	-6%
COc1cc(C(=O)Oc2ccc3c(c2)OCC3=O)cc(OC)c1OC	0%	-12%	i	0%	-20%	7%
O=C(Nc1ccc(F)c(Cl)c1)C1CCCN(S(=O)(=O)c2cccc3nsnc23)C1 (configuration not stated)	?	16µM*	i	-9%	23µM*	-39%
CC(C)CNC(=O)COC(=O)c1c2c(nc3ccccc13)/C(=C/c1cccs1)CC2	-6%	?	·	35%	26µM*	-30%
Cc1ccc(CNC(=O)C2CCN(C(=O)c3ccc(-n4ccc5ccccc54)s3)CC2)cc1	?	-27%	·	·	?	-22%
C/C=C/C(=O)[C@@H](C)[C@@H](/C=C/C[Si](C)(C)C)C(C)C	-2%	·	·	·	·	11%
Cc1cccc(C)c1OCc1nc2ccccc2c(=O)n1/N=C/c1c[nH]c2ccccc12	-22%	21µM*	?	-8%	?	4%
CC(OC(=O)CNC(=O)c1sc2ccccc2c1Cl)C(=O)NC1(C#N)CCCCC1 (configuration not stated)	1%	-23%	i	27%	-8%	-17%
COC(=O)C1CCN(Cc2ccc3c(c2)CN(C(=O)c2cc(C)oc2C)CCO3)CC1	·	22%[9.04 µM]	i	·	-17%	·
Cc1cccc(C(=O)N2CCC(N3CCN(Cc4ccc(F)cc4)C(=O)C3=O)CC2)c1	?	-4%	i	2%	-18%	-3%
COc1cc(C(C)=O)ccc1OCC(=O)Nc1ccc(C)c(S(=O)(=O)N2CCCCCC2)c1	?	8.2µM*	?	28µM*	16µM*	-31%
